In PubChem BioAssay:
Active and inactive are the calls of the source.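 The calls were made as follows: active = thallium flux through the channel raised or lowered by more than 3 SD from vehicle-only wells, actives on both sides; inactive = the rest.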

Key:
Assay in all cases: BK channel mutant inhibitors and activators – cell-based, U2OS BacMam, thallium flux, beta subunits, selectivity assay, profiling panel (AID 1259406);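 also: initial slope of Thallos dye fluorescence rise after thallium is added; log ratio against the mean of 0.3% DMSO vehicle wells on the same plate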
F380Y = conditions: U2OS BacMam BK variants, at 30 µM
F380Y/beta1 = conditions: U2OS BacMam BK variants, at 30 µM
F380Y/beta2Delta = conditions: U2OS BacMam BK variants, at 30 µM
F380Y/beta4 = conditions: U2OS BacMam BK variants, at 30 µM
[1] = target: Calcium-activated potassium channel subunit alpha-1 (Homo sapiens) + Leucine-rich repeat-containing protein 26 (Homo sapiens) (UniProt Q12791+Q2I0M4); conditions: U2OS BacMam BK variants, F380Y/Slo1WT/gamma1, at 30 µM
Calcium-activated potassium channel subunit alpha-1 (Homo sapiens) + Leucine-rich repeat-containing protein 26 (Homo sapiens), sequence (Q2I0M4 whole entry, looked up, one chain of several): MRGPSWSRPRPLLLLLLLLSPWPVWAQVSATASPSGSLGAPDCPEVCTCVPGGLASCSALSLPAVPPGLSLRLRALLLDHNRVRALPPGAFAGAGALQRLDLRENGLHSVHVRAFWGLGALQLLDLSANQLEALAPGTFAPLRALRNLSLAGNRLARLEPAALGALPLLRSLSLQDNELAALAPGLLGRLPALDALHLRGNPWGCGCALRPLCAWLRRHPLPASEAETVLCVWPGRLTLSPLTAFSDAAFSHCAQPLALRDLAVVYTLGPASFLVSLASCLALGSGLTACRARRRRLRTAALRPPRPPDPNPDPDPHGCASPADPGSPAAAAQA

R275C = conditions: U2OS BacMam BK variants, at 30 µM
R275C/beta1 = conditions: U2OS BacMam BK variants, at 30 µM
R275C/beta2Delta = conditions: U2OS BacMam BK variants, at 30 µM
R275C/beta4 = conditions: U2OS BacMam BK variants, at 30 µM
R275C/Slo1WT/beta2 = conditions: U2OS BacMam BK variants, at 30 µM

Measured: log fold change Tl+ flux

CCOC(=O)C(C#N)=CNc1ccccc1OC(F)(F)F
inactive: F380Y -0.00694 | F380Y/beta1 -0.036 | F380Y/beta2Delta 0.0178 | F380Y/beta4 0.027 | [1] -0.0183 | R275C -0.0335 | R275C/beta1 -0.00201 | R275C/beta2Delta -0.00638 | R275C/beta4 -0.0357 | R275C/Slo1WT/beta2 -0.0488

C1=CC=CC(C2C=CC=CC=C2)C=C1
inactive: F380Y 0.0519 | F380Y/beta1 0.0343 | F380Y/beta2Delta -0.0453 | F380Y/beta4 0.0315 | [1] -0.0568 | R275C -0.00176 | R275C/beta1 -0.00852 | R275C/beta2Delta -0.000831 | R275C/beta4 0.0377 | R275C/Slo1WT/beta2 -0.0164

Cc1nc2ccc(C(=O)O)cc2[nH]1
inactive: F380Y 0.0381 | F380Y/beta1 0.0177 | F380Y/beta2Delta 0.0131 | F380Y/beta4 0.0015 | [1] 0.0154 | R275C 0.0142 | R275C/beta1 0.0541 | R275C/beta2Delta 0.0118 | R275C/beta4 -0.00127 | R275C/Slo1WT/beta2 0.0354

Oc1c(Cl)cc(Cl)cc1C=Nc1nccs1
inactive: [1] 0.0431 | R275C -0.0362 | R275C/beta4 0.0731 | R275C/Slo1WT/beta2 0.0241
active: F380Y 0.115 | F380Y/beta1 0.153 | F380Y/beta2Delta 0.108 | F380Y/beta4 0.105 | R275C/beta1 0.112 | R275C/beta2Delta 0.0936

CCOC(=O)c1ccc(N2CCOCC2)c(N=Cc2cc(Cl)cc(Cl)c2O)c1
active: F380Y/beta1 0.162 | F380Y/beta4 0.0975 | R275C/beta1 0.163 | R275C/beta2Delta 0.0906 | R275C/beta4 0.128
inactive: F380Y 0.0511 | F380Y/beta2Delta 0.0876 | [1] 0.0345 | R275C -0.00571 | R275C/Slo1WT/beta2 0.0153

Cc1cc(C(=O)N2CCN(c3ncccc3C#N)CC2)no1
inactive: F380Y -0.0195 | F380Y/beta1 0.00841 | F380Y/beta2Delta -0.0191 | F380Y/beta4 0.032 | [1] -0.00848 | R275C 0.011 | R275C/beta1 0.022 | R275C/beta2Delta 0.0483 | R275C/beta4 0.00374 | R275C/Slo1WT/beta2 0.00615

Cc1onc(-c2c(Cl)cccc2Cl)c1C(=O)NOC(=O)c1cccs1
inactive: F380Y 0.00334 | F380Y/beta1 0.0153 | F380Y/beta2Delta 0.0189 | F380Y/beta4 0.0829 | [1] -0.0657 | R275C -0.0156 | R275C/beta1 0.0266 | R275C/beta2Delta 0.0291 | R275C/beta4 0.0618 | R275C/Slo1WT/beta2 -0.0647

CN(NC(=O)c1ccc(Cl)s1)c1cnn(-c2cc(Cl)cc(Cl)c2)c(=O)c1Cl
inactive: F380Y 0.0366 | F380Y/beta1 -0.0161 | F380Y/beta2Delta 0.019 | F380Y/beta4 0.00909 | [1] -0.0561 | R275C -0.0148 | R275C/beta1 0.00182 | R275C/beta2Delta 0.046 | R275C/beta4 -0.0313 | R275C/Slo1WT/beta2 -0.00119

N#Cc1cccc(CSc2ncnc(N)n2)c1
inactive: F380Y 0.00879 | F380Y/beta1 0.0215 | F380Y/beta2Delta 0.00942 | F380Y/beta4 -0.00378 | [1] 0.019 | R275C 0.0199 | R275C/beta1 -0.0244 | R275C/beta2Delta 0.0122 | R275C/beta4 0.019 | R275C/Slo1WT/beta2 0.00642

O=C(CCN1CCOCC1)Nc1cc(Cl)cc(Cl)c1
inactive: F380Y 0.0457 | F380Y/beta1 0.0335 | F380Y/beta2Delta 0.00661 | F380Y/beta4 0.024 | [1] -0.0241 | R275C 0.0216 | R275C/beta1 0.0618 | R275C/beta2Delta 0.0272 | R275C/beta4 0.0419 | R275C/Slo1WT/beta2 -0.0333

COC(=O)c1c(S(=O)(=O)N2CCOCC2)c(C)n(C)c1C
inactive: F380Y 0.000226 | F380Y/beta1 0.0187 | F380Y/beta2Delta -0.00469 | F380Y/beta4 0.00738 | [1] 0.0534 | R275C -0.00135 | R275C/beta1 0.0384 | R275C/beta4 0.0019 | R275C/Slo1WT/beta2 -0.000777
active: R275C/beta2Delta 0.108

COC(=O)c1cc(S(=O)(=O)N(Cc2ccc(OC)cc2)Cc2cccn2C)oc1C
active: F380Y -0.118 | F380Y/beta1 -0.0838 | F380Y/beta4 -0.483 | [1] -0.414 | R275C -0.56 | R275C/beta1 -0.496 | R275C/beta2Delta -0.122 | R275C/beta4 -0.289 | R275C/Slo1WT/beta2 -0.135
inactive: F380Y/beta2Delta -0.0509

O=C(O)CSCC(=O)Nc1ccc(-c2nc3ccccc3s2)cc1
active: F380Y/beta1 0.19 | [1] 0.126
inactive: F380Y -0.0115 | F380Y/beta2Delta -0.0257 | F380Y/beta4 -0.0352 | R275C 0.0193 | R275C/beta1 0.0504 | R275C/beta2Delta 0.0724 | R275C/beta4 0.0271 | R275C/Slo1WT/beta2 -0.022
